Bioassay records from PubChem BioAssay.
Rows were chosen to be rich in hits. Some 17% of all compounds tested hit in one or more screens of this group.
TGFb SMAD3 inh = qHTS for Inhibitors of TGF-b. Potency, µM (titrated, usually from 46.1 µM), without a hit: at the highest dose activity, negative = inhibition, actives largely listed as inhibitors. AID 588855, 2011. HepG2 CAGA-GFP TGF-b/SMAD3 reporter, GFP fluorescence, 18 h; TGF-beta stimulated, 500 pg/mL final. 410,000 compounds, 1.2% hits; also: % is scaled to controls: 0 for no effect and ±100 for the full control effect; nearly all actives have a fitted effect of over 65% in size
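HEPG2 CAGA-GFP cells (1000/well, DMEM with 1% FBS) were pre-incubated 2 h at 37 degrees C, given compound by pin tool, then stimulated with TGF-beta at 500 pg/mL final for 18 h before per-cell GFP fluorescence imaging.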
DT40 TDP1 no CPT = qHTS for Inhibitors of human tyrosyl-DNA phosphodiesterase 1 (TDP1): qHTS in cells in absence of CPT; DT40 Tdp1-/- hTDP1 cells, no CPT, ATP luminescence, 48 h; Potency, µM (highest dose often 46.2 µM), without a hit: top-dose activity change, negative = growth inhibition, usual class: inhibitors; 420,000 compounds, 15% hits; AID 686978, 2013; also: % is scaled to controls: 0 for no effect and ±100 for the full control effect; nearly all actives have a fitted effect of over 55% in size
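Chicken DT40 Tdp1-/- cells complemented with human TDP1, screened without camptothecin (DMSO vehicle only), 400 cells/well. Compounds pin-transferred, cells incubated at 37 °C for at least 48 hr. Growth read as ATP-dependent luminescence (CellTiter-Glo, 30 min at RT).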
HepG2 viability = qHTS for Inhibitors of TGF-b: Cytotox Counterscreen; HepG2 CAGA-GFP viability, ATP luminescence, 18 h; Potency, µM (highest dose often 46.1 µM), inactives show at the highest dose activity change, negative = cytotoxicity, actives largely listed as cytotoxic; 410,000 compounds, 0.76% hits
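CellTiter-Glo luminescence gave cytotoxicity after 18 hours at 37 degrees C. The cells were HepG2 CAGA-GFP in 1% FBS DMEM, stimulated with 500 pg/mL TGF-beta after compound addition. %Activity was normalised to no-cell wells (complete cell-killing) and DMSO (no toxicity), and curves were fitted and classified.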
HT1080NT lethal = qHTS for induction of synthetic lethality in tumor cells producing 2HG: qHTS for the HT-1080-NT fibrosarcoma cell line; HT-1080-NT fibrosarcoma viability, CellTiter-Glo ATP luminescence, 48 h; Potency, µM (doses to about 46.1 µM), inactives show at the top dose activity, negative = less viability, usual class: cytotoxic; 360,000 compounds, 1.6% hits;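 also: NT is the 2HG producing partner of a matched IDH1 knockdown line; 0% = DMSO-treated cells and -100% = media-only wells without cells; nearly all actives have a fitted effect of over 55% in size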
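A 48-hour cytotoxicity screen used HT-1080-NT cells plated 2 hours before compound delivery. ATP-based CellTiter-Glo luminescence measured viability, normalized to DMSO and no-cell controls.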
HT1080 IDH1KD tx = qHTS for induction of synthetic lethality in tumor cells producing 2HG: qHTS for the HT-1080-IDH1KD cell line. Potency, µM (top dose mostly 46.1 µM), for the others: top-dose activity, negative = toxicity, hits mostly cytotoxic. HT-1080 IDH1 knockdown viability, ATP luminescence, 48 h. 360,000 compounds, 2% hits;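 also: 0% = DMSO wells and -100% = cell-free medium wells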
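Knockdown cells (IDH1KD HT-1080) received compounds 2 h after plating at 750 cells/well and were kept 48 h at 37 °C in 5% FBS RPMI. A CellTiter-Glo luminescence read gave % activity for curve fitting.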
DT40 TDP1 CPT = qHTS for Inhibitors of human tyrosyl-DNA phosphodiesterase 1 (TDP1): qHTS in cells in presence of CPT; 420,000 compounds, 12% hits; Potency, µM (titrated, usually from 46.2 µM), inactives show at the highest dose activity change, negative = growth inhibition, most hits filed as inhibitors; chicken DT40 Tdp1-/-;hTDP1 cells + 20 nM CPT, ATP luminescence, 48 h; also: % is scaled to controls: 0 for no effect and ±100 for the full control effect; nearly all actives have a fitted effect of over 55% in size
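Chicken DT40 Tdp1-/- cells stably complemented with human TDP1 were seeded at 400 cells/well in medium containing 20 nM camptothecin, exposed to pin-transferred compounds, and grown at 37 °C for at least 48 hr. Viability was read as ATP luminescence.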
Starred values were filed as active, the others as inactive; [ ] = remark or other dose. Calls follow the shape of the dose curve; as a rule, active = well fitted curve in the direction sought with a large enough effect; inconclusive = small, poorly fitted or top-dose-only effect, or another doubt; inactive = no such curve, though single readings can be large; an effect the other way counts as inactive or inconclusive. Potency is read from the fitted curve at half-maximal effect.

How did Cc1ccc(-c2nnc(Nc3ccc(C(N)=O)cc3)c3ccccc23)cc1S(=O)(=O)NCC1CCCO1 (centres undefined) do in these assays?
TGFb SMAD3 inh: -10%; DT40 TDP1 no CPT: inconclusive; HepG2 viability: -2%; HT1080NT lethal: -1%; HT1080 IDH1KD tx: -6%; DT40 TDP1 CPT: inconclusive

How did CCCc1nc2c3ccccc3ccn2c1Cc1cccc(F)c1 do in these assays?
TGFb SMAD3 inh: inconclusive; DT40 TDP1 no CPT: inconclusive; HepG2 viability: -41%; HT1080NT lethal: inconclusive; HT1080 IDH1KD tx: inconclusive; DT40 TDP1 CPT: inconclusive

How did C=C(C)COc1ccc(-c2nc(N)ncc2-c2ccc(Cl)cc2)c(O)c1 do in these assays?
TGFb SMAD3 inh: inconclusive; DT40 TDP1 no CPT: inconclusive; HepG2 viability: -107%; HT1080NT lethal: inconclusive; HT1080 IDH1KD tx: -20%; DT40 TDP1 CPT: 23µM*

What do the screens show for `Cc1ccc2c(c1)c1c(n2CC(O)CNC(CO)(CO)CO)CCCC1` (centres undefined)?
TGFb SMAD3 inh: 2%; DT40 TDP1 no CPT: -27%; HepG2 viability: -9%; HT1080NT lethal: -7%; HT1080 IDH1KD tx: -22%; DT40 TDP1 CPT: inconclusive

Results for COc1cccc(CC2(CO)CCCN(Cc3ccccc3Cl)C2)c1 (centres undefined) ?
TGFb SMAD3 inh: -6%; DT40 TDP1 no CPT: inconclusive; HepG2 viability: -11%; HT1080NT lethal: -5%; HT1080 IDH1KD tx: -8%; DT40 TDP1 CPT: inconclusive

Results for COc1ccc(CCN2C(=O)C3C4C=CC(C5CC45)C3C2=O)cc1OC (centres undefined) ?
TGFb SMAD3 inh: 10%; DT40 TDP1 no CPT: -28%; HepG2 viability: -19%; HT1080NT lethal: 4%; HT1080 IDH1KD tx: 4%; DT40 TDP1 CPT: -19%

Results for O=c1c(-c2ccc(Cl)cc2)nc2cnc(Nc3ccccc3)nc2n1C[C@H]1CCCO1 ?
DT40 TDP1 no CPT: -4%; DT40 TDP1 CPT: -14%

Results for CCc1nc2ccc(C(=O)Nc3cc(-c4ccccc4)ccc3OC)cn2c1N(C=O)CCC(C)C ?
TGFb SMAD3 inh: inconclusive; DT40 TDP1 no CPT: 15µM*; HepG2 viability: -22%; HT1080NT lethal: -30%; HT1080 IDH1KD tx: inconclusive; DT40 TDP1 CPT: 16µM*

How did S=C(Nc1ccc(Cl)cc1)NC1CCN(Cc2ccccc2)CC1 do in these assays?
TGFb SMAD3 inh: inconclusive; DT40 TDP1 no CPT: 9.2µM*; HepG2 viability: -51%; HT1080NT lethal: 4%; HT1080 IDH1KD tx: -1%; DT40 TDP1 CPT: 21µM*

Results for Cc1ccc(S(=O)(=O)N2CCN(c3nc(-c4cnccn4)nc4ccccc34)CC2)cc1 ?
DT40 TDP1 no CPT: 18µM*; HT1080NT lethal: 1%; HT1080 IDH1KD tx: 1%; DT40 TDP1 CPT: inconclusive

What do the screens show for `Cc1c(Cl)cccc1N=Cc1ccc([N+](=O)[O-])s1`?
TGFb SMAD3 inh: inconclusive; DT40 TDP1 no CPT: inconclusive; HepG2 viability: -115%; HT1080NT lethal: 13µM*; HT1080 IDH1KD tx: 10µM*; DT40 TDP1 CPT: inconclusive

Results for CC(CCc1ccc(O)cc1)N1CCOc2c(O)cc(-c3nc4ccccc4s3)cc2C1 (centres undefined) ?
DT40 TDP1 no CPT: 16µM*; DT40 TDP1 CPT: 18µM*

Results for Cc1ccc2nccnc2c1 ?
TGFb SMAD3 inh: 8.9µM*; DT40 TDP1 no CPT: 3.2µM*; HepG2 viability: 5.6µM*; DT40 TDP1 CPT: 3.5µM*

Results for COc1ccc(C(=O)C(C)OC(=O)CCN2C(=O)C3CC=CCC3C2=O)cc1 (centres undefined) ?
TGFb SMAD3 inh: 22%; DT40 TDP1 no CPT: -17%; HepG2 viability: -25%; HT1080NT lethal: -3%; HT1080 IDH1KD tx: 0%; DT40 TDP1 CPT: -10%

Results for CCN=C1S/C(=C\c2cc(OCC)c(O)cc2Br)C(=O)N1CC ?
TGFb SMAD3 inh: 1%; DT40 TDP1 no CPT: 12µM*; HepG2 viability: -48%; HT1080NT lethal: 18µM*; HT1080 IDH1KD tx: 21µM*; DT40 TDP1 CPT: 21µM*

What do the screens show for `O=C(CCN1Cc2ccccc2C1)c1ccc2c(c1)OCCO2`?
TGFb SMAD3 inh: 13µM*; DT40 TDP1 no CPT: 5.2µM*; HepG2 viability: 10µM*; HT1080NT lethal: inconclusive; HT1080 IDH1KD tx: 11µM*; DT40 TDP1 CPT: 3.7µM*

How did Cc1ccc(C(=O)OCC(=O)NCc2ccc(Cl)cc2)s1 do in these assays?
TGFb SMAD3 inh: -12%; DT40 TDP1 no CPT: inconclusive; HepG2 viability: -37%; HT1080NT lethal: -7%; HT1080 IDH1KD tx: -8%; DT40 TDP1 CPT: -40%

What do the screens show for `O=C(NC1CCCc2c1cnn2-c1ccccc1F)c1ccccn1` (centres undefined)?
TGFb SMAD3 inh: 0%; DT40 TDP1 no CPT: inconclusive; HepG2 viability: -34%; HT1080NT lethal: -17%; HT1080 IDH1KD tx: -2%; DT40 TDP1 CPT: inconclusive

What do the screens show for `CCn1c(=O)n(CC)c2cc(N3CCCC3)c(NC(=O)c3ccccc3OC)cc21`?
TGFb SMAD3 inh: -2%; DT40 TDP1 no CPT: 5.8µM*; HepG2 viability: -22%; HT1080NT lethal: inconclusive; HT1080 IDH1KD tx: inconclusive; DT40 TDP1 CPT: 6.5µM*

What do the screens show for `Cc1ccc(C(C)C)c2oc(=O)cc(-c3ccc(-c4ccc(C(F)(F)F)cc4)cc3)c12`?
TGFb SMAD3 inh: -9%; DT40 TDP1 no CPT: 21µM*; HepG2 viability: -42%; HT1080NT lethal: 9%; HT1080 IDH1KD tx: 11%; DT40 TDP1 CPT: 15µM*

Results for Cc1ccc(NC(=O)Cn2ccn(-c3ccc(F)c(F)c3)c(=O)c2=O)cc1C ?
TGFb SMAD3 inh: -32%; DT40 TDP1 no CPT: -2%; HepG2 viability: -12%; DT40 TDP1 CPT: -2%

How did CCOC(=O)c1c(NC(=S)N2CCOCC2)sc2c1CCN(C(=O)OCC)C2 do in these assays?
TGFb SMAD3 inh: inconclusive; DT40 TDP1 no CPT: inconclusive; HepG2 viability: -95%; HT1080NT lethal: 9.2µM*; HT1080 IDH1KD tx: 12µM*; DT40 TDP1 CPT: inconclusive

How did CS(=O)(=O)CCC(C(=O)O)N1C(=O)c2ccc(Oc3ccc(Cl)cc3)cc2C1=O (centres undefined) do in these assays?
TGFb SMAD3 inh: 2%; DT40 TDP1 no CPT: -1%; HepG2 viability: 13%; HT1080NT lethal: 3%; HT1080 IDH1KD tx: 7%; DT40 TDP1 CPT: -1%

What do the screens show for `Cc1ccc(OCCN2CCN(C(=O)CCC(=O)Nc3nnc(C)s3)CC2)cc1`?
TGFb SMAD3 inh: -19%; DT40 TDP1 no CPT: -5%; HepG2 viability: -10%; HT1080NT lethal: 16%; HT1080 IDH1KD tx: 10%; DT40 TDP1 CPT: -11%
